The nature of assay [1]: optical density shifts of acrAB sulA E. coli – strain DRC41, OD650, 48 h, E. coli filamentation inducer project, primary screen (AID 1152).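 Also: E. coli MC1000 strain DRC41 lacking acrAB efflux pump and sulA.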 To be noted: higher = more signal, called active from +8 up or from −8 down.
Assay [2] is described as follows: probe aLefty1 binding on compound microarray – biochemical, small-molecule microarray, 635/667 nm fluorescence, primary screen (AID 1153).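 Also: score merges spot fluorescence with signal-to-noise ratio from the scanned slide images.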 To be noted: higher = more signal.
A short description of assay [3]: plasmodial surface anion channel blockers, osmotic lysis – cell-based, P. falciparum Indochina, OD700, 1 h, primary screen (AID 1154). The following applies: P. falciparum Indochina infected RBC osmotic lysis, higher = more signal, called active from +8 up or from −8 down.
Assay [4] is described as follows: plasmodial surface anion channel blockers, osmotic lysis – cell-based, P. falciparum Indochina, OD700, 2 h, primary screen (AID 1155).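 Also: lysis reports solute entry through the parasite surface anion channel PSAC.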 The following applies: P. falciparum Indochina infected erythrocytes, higher = more signal, called active from +8 up or from −8 down.
Assay [5] in a line: changes in parasitized red cell lysis, either direction – P. falciparum Indochina, OD700, 3 h, PSAC antagonist project, primary screen (AID 1156). The following applies: P. falciparum-infected erythrocytes, osmotic lysis, higher = more signal, called active from +8 up or from −8 down.
Assay [6] can be described thus: plasmodial surface anion channel blockers, osmotic lysis – cell-based, P. falciparum Indochina, OD700, 18 h, primary screen (AID 1157). The following applies: P. falciparum Indochina infected erythrocytes, osmotic lysis OD700, 18 h; higher = more signal, called active from +8 up or from −8 down.
Assay [7] can be described thus: S6 kinase pathway phospho-S6 level changes – cell-based, A549, cytoblot, luminescence, serum-stimulated, primary screen (AID 1158).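 Also: serum-stimulated A549 lung adenocarcinoma cells; signal is phosphorylated S6 detected by cytoblot immunostaining with HRP secondary.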 The following applies: 5 h, higher = more signal.
Assay [8] addresses NADPH oxidase 2 (Homo sapiens) (UniProt P04839). Nature of the assay: compounds shifting NOX2 Amplex Red fluorescence – cell-based, HEK293-NOX2, PMA-stimulated, NOX inhibitor project, primary screen (AID 1159). Also: test concentration not given here. To be noted: 45 min, higher = more signal, called active from +8 up or from −8 down.
In assay [9] the target is NADPH oxidase 4 (Homo sapiens) (UniProt Q9NPH5). Nature of the assay: compounds shifting NOX4 Amplex Red fluorescence – cell-based, HEK293-NOX4, tetracycline-induced, NOX inhibitor project, primary screen (AID 1160). To be noted: HEK293-NOX4, Amplex Red H2O2 fluorescence, 45 min; higher = more signal, called active from +8 up or from −8 down.
NADPH oxidase 4 (Homo sapiens), sequence (Q9NPH5 whole entry, looked up): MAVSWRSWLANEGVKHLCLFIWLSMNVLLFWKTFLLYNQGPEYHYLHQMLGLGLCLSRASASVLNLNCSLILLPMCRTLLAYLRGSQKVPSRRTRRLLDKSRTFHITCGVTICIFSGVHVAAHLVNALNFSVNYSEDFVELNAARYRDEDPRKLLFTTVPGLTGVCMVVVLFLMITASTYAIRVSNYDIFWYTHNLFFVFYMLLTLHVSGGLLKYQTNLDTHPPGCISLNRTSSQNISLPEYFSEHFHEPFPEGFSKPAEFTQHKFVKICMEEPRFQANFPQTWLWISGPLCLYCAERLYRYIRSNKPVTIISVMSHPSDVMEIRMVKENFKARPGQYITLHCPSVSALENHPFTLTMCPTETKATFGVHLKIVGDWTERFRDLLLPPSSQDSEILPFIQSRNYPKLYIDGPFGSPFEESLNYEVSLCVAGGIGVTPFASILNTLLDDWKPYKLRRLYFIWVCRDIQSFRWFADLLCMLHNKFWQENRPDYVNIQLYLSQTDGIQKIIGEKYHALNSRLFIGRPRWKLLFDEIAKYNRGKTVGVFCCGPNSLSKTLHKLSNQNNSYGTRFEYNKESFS
Assay [10] addresses NADPH oxidase 5 (Homo sapiens) (UniProt Q96PH1). Briefly: compounds shifting NOX5 Amplex Red fluorescence – cell-based, HEK293-NOX5, NOX inhibitor project, primary screen (AID 1161). To be noted: HEK293-NOX5, ionomycin, 45 min, higher = more signal.
The nature of assay [11]: compound effects on lung adenocarcinoma cell viability – A549, calcein-AM fluorescence, 48 h, basal, profiling panel (AID 1162). Also: test concentration not given here. The following applies: higher = more signal.
Assay [12] is described as follows: compound effects on differentiated 3T3-L1 adipocyte viability – cell-based, 3T3-L1 adipocytes, calcein-AM fluorescence, 48 h, basal, profiling panel (AID 1163). Also: test concentration not given here. The following applies: 3T3-L1 adipocytes viability, higher = more signal.
Assay [13] can be described thus: compound effects on hepatocellular carcinoma cell viability – HepG2, calcein-AM fluorescence, 48 h, basal, profiling panel (AID 1164). Also: test concentration not given here. To be noted: higher = more signal.
A short description of assay [14]: compound effects on multiple myeloma cell viability – MM1S, calcein-AM fluorescence, 48 h, basal, profiling panel (AID 1165).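 Also: viability of MM1S multiple myeloma cells under basal unstimulated conditions; test concentration not given here.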 To be noted: higher = more signal.
Assay [15] is described as follows: calcein-AM signal in unstimulated myeloma cells – cell-based, calcein-AM fluorescence, 48 h, PK04 Diversity Set, profiling panel (AID 1166).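 Also: cells grown under basal conditions without added stimulus; test concentration not given here.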 To be noted: RPMI8226 myeloma viability, higher = more signal.
Assay [16] can be described thus: JC-1 mitochondrial signal, unstimulated HepG2 cells – cell-based, JC-1 fluorescence, 24 h, 100 nL compound, profiling panel (AID 1167). Also: test concentration not given here. The following applies: HepG2 mitochondrial potential, higher = more signal.
A short description of assay [17]: JC-1 mitochondrial signal, unstimulated adipocytes – cell-based, JC-1 fluorescence, 3T3-L1 adipocytes, 24 h, 100 nL compound, profiling panel (AID 1168). Also: test concentration not given here. The following applies: JC-1 mitochondrial fluorescence, higher = more signal, called active from +8 up or from −8 down.
The nature of assay [18]: JC-1 mitochondrial signal, unstimulated myeloma cells – cell-based, JC-1 fluorescence, RPMI8226, 24 h, 100 nL compound, profiling panel (AID 1169). Also: test concentration not given here. To be noted: JC-1 mitochondrial potential fluorescence, higher = more signal.
Assay [19] can be described thus: JC-1 mitochondrial signal, unstimulated MM1S myeloma – cell-based, JC-1 fluorescence, 24 h, 100 nL compound, profiling panel (AID 1170). Also: test concentration not given here. To be noted: MM1S mitochondrial potential, higher = more signal.
A short description of assay [20]: resazurin metabolic signal in A549 cells – cell-based, resazurin fluorescence, 24 h, PK04 Diversity Set, profiling panel (AID 1171). Also: test concentration not given here. To be noted: A549 viability, higher = more signal, called active from +8 up or from −8 down. A general note: The colour change of resazurin is a common sign of viable cells or microbes.

Active and inactive are the calls of the source.

NADPH oxidase 5 (Homo sapiens), sequence (Q96PH1 whole entry, looked up): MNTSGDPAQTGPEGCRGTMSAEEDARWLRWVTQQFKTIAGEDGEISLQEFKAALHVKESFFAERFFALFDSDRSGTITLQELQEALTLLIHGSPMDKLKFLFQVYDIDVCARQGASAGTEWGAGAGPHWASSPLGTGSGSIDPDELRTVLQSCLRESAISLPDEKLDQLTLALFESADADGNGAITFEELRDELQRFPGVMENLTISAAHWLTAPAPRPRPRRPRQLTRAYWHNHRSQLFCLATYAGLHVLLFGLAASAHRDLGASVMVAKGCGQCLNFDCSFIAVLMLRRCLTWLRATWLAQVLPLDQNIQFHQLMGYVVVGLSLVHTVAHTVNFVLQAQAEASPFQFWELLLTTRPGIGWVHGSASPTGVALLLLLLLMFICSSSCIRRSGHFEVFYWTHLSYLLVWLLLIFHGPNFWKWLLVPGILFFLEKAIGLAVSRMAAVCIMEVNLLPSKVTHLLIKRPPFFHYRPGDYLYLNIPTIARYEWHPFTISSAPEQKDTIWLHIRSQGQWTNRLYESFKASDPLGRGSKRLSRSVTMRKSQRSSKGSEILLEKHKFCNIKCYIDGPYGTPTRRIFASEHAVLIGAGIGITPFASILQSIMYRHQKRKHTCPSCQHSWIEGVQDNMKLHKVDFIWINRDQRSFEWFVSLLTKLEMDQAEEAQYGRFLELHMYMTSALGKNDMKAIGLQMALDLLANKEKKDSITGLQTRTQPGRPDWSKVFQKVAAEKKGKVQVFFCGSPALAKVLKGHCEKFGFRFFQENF
NADPH oxidase 2 (Homo sapiens), sequence (P04839 whole entry, looked up): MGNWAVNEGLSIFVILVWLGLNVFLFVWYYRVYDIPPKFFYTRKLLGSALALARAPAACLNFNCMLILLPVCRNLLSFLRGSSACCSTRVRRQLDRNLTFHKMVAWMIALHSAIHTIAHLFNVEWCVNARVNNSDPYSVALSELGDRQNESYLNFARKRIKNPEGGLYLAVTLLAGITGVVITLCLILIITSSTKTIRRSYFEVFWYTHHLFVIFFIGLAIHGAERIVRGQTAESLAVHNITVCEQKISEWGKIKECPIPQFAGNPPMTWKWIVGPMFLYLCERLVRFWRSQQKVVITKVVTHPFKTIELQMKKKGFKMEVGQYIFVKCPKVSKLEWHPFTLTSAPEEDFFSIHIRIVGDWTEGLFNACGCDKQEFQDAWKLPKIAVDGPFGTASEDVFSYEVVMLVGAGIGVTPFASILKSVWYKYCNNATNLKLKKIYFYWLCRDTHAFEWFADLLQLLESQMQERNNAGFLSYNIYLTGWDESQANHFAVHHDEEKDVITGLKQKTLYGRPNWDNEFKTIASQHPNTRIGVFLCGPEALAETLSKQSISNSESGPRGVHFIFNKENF

As for `Cc1ccc(F)cc1S(=O)(=O)N[C@@H]1CCN(Cc2ccc(Oc3ccccc3)cc2)C1`, the z-score is -12.2 (active) in assay [1]; 7.61 (inactive) in assay [3]; 1.9 (inactive) in assay [4]; 0.701 (inactive) in assay [5]; 1.19 (inactive) in assay [6]; -0.766 in assay [7]. Further, the z-score in [8] was -0.615 (inactive); in [9], -1.08 (inactive); in [10], -1.67; in assay [11] it was -1.26; in [12] it was -0.119; in assay [13], -1.25. In addition, the z-score is -3.43 in assay [14]; -3.16 in assay [15]; 0.998 in assay [16]; 0.546 (inactive) in assay [17]; -1.19 in assay [18]; -2.3 in assay [19]. Besides, the z-score in [20] is -0.214 (inactive). For the same compound, the composite z-score in [2] came out at 0.266.

As to `C=C(CCCC)C(=O)CC[C@@H](OC(=O)c1cccnc1)c1ccccc1OCCO`, the z-score in assay [1] is 0.225 (inactive); in [3], 22.3 (active); in assay [4] it was 5.38 (inactive); in assay [5], 0.88 (inactive); in [6], 0.871 (inactive); in assay [7] it was 0.315. Besides, the z-score is -1.73 (inactive) in [8]; -0.158 (inactive) in assay [9]; -1.44 in [10]; -0.528 in assay [11]; 0.101 in [12]; -0.14 in assay [13]. Further, the z-score in assay [14] was -3.21; in assay [15], -2.92; in [16] it was 0.0547; in assay [17] it was 0.361 (inactive); in [18] it was -0.754; in assay [19] it was -1.33. Besides, in assay [20], the z-score was 0.335 (inactive). The same compound yielded a composite z-score in assay [2] of -0.101.

On to `NC(=O)N1C(=O)C2C(C1=O)C1C=C(CCCO)C2C(c2cccs2)N1Cc1cc2c(cc1Br)OCO2` (stereo not given), for which the z-score in assay [1] is 0.0978 (inactive); in [3], 17.7 (active); in assay [4], 2.3 (inactive); in assay [5], 0.865 (inactive); in assay [6], 0.872 (inactive); in assay [7], 0.413. For the same compound, the z-score in [8] is -0.848 (inactive); in assay [9], -0.662 (inactive); in assay [10], -1.1; in assay [11], 0.89; in assay [12], 1.46; in [13] it was 0.78. Moreover, the z-score in [14] was 0.0067; in [15] it was 0.695; in assay [16], 1.01; in [17], 0.111 (inactive); in assay [18] it was -0.11; in assay [19] it was -0.214. Further, the z-score in assay [20] was 0.514 (inactive). Besides, the composite z-score in assay [2] turned out to be 0.254.

For `O=C(CS)NCCCCCCNC(=O)[C@H]1C[C@H]2C(=O)N[C@@H](Cc3ccccc3)C(=O)N2[C@H]1c1cccc(OCCO)c1`, the z-score in assay [1] was -0.405 (inactive); in assay [3], 6 (inactive); in assay [4] it was 0.988 (inactive); in assay [5], -0.228 (inactive); in assay [6], 0.351 (inactive); in assay [7], 0.882. Moreover, the z-score was 1.76 (inactive) in assay [8]; 0.441 (inactive) in assay [9]; -0.135 in [10]; 0.0757 in assay [11]; -0.154 in assay [12]; 0.77 in assay [13]. For the same compound, the z-score was 0.306 in assay [14]; 0.895 in assay [15]; -0.394 in assay [16]; 0.0403 (inactive) in assay [17]; -0.309 in [18]; -1.12 in assay [19]. In [20], the z-score was 0.311 (inactive). In [2], this compound had a composite z-score of 0.269.

Consider `C=C(/C(=C/C[C@@H](OC(=O)c1ccncc1)c1ccc(OCCO)cc1)c1cc(C(=O)OC)ccc1OC)C(C)C`, for which the z-score was 0.927 (inactive) in assay [1]; 17.9 (active) in assay [3]; 2.79 (inactive) in [4]; 2.56 (inactive) in [5]; 1.02 (inactive) in assay [6]; 0.596 in assay [7]. For the same compound, the z-score was -2.45 (inactive) in assay [8]; -1.24 (inactive) in assay [9]; -1.86 in [10]; -0.738 in assay [11]; 0.61 in assay [12]; 0.391 in assay [13]. The z-score in assay [14] was -0.166; in assay [15], 0.687; in assay [16], 2.81; in [17] it was 0.436 (inactive); in assay [18], -0.177; in assay [19], -0.744. The z-score in [20] was 1.4 (inactive). In assay [2], this compound returned a composite z-score of -0.0984.

For `CC=CC(O)C1C=CC2C(=O)N(c3ccccc3)C(=O)C2N1Nc1ccccc1` (stereo not given), the z-score in [1] was 0.509 (inactive); in assay [3] it was 5.52 (inactive); in assay [4], 1.17 (inactive); in assay [5], 0.419 (inactive); in [6], 1.17 (inactive); in [7] it was -0.959. Moreover, the z-score in [8] was 0.209 (inactive); in [9] it was -4.28 (inactive); in assay [10] it was -2.42; in assay [11] it was 1.04; in assay [12], -0.511; in assay [13], 1.05. The z-score in assay [14] is 0.214; in [15], -0.279; in assay [16], -0.222; in assay [17], 0.243 (inactive); in assay [18], -0.866; in assay [19], -0.749. Also, the z-score in assay [20] was 0.0599 (inactive). In addition, the composite z-score in assay [2] worked out at 0.135.

On to `COc1c(C)cc(-c2cc3c(c(Cc4ccccc4)n2)[Si](C(C)C)(C(C)C)OC3)cc1C`, for which the z-score is -1.01 (inactive) in assay [1]; 0.613 (inactive) in assay [3]; -0.172 (inactive) in assay [4]; 0.249 (inactive) in assay [5]; 0.189 (inactive) in assay [6]; -0.671 in [7]. In addition, the z-score in [8] is -0.233 (inactive); in assay [9], 0.243 (inactive); in [10], 0.152; in [11], -0.983; in assay [12], -1.44; in [13], 0.269. For the same compound, the z-score in [14] was -0.418; in assay [15], -0.0095; in assay [16], -1; in assay [17], -0.737 (inactive); in assay [18], 0.0185; in assay [19], -0.00287. Moreover, the z-score in [20] was -0.124 (inactive). In assay [2], this compound had a composite z-score of 0.0004.

Take `O=C(CS)NCCCCCCNC(=O)[C@@H]1C[C@@H]2C(=O)N3CCC[C@H]3C(=O)N2[C@@H]1c1cccc(OCCO)c1`: the z-score in assay [1] is 1.89 (inactive); in [3], 2.94 (inactive); in [4] it was -0.677 (inactive); in assay [5] it was 1.94 (inactive); in [6], -1.78 (inactive); in assay [7], 2.09. The z-score was 1.17 (inactive) in [8]; 0.87 (inactive) in [9]; 0.222 in assay [10]; 2.14 in assay [11]; 0.426 in [12]; 1.02 in [13]. Besides, the z-score in assay [14] is 0.0848; in assay [15], 0.449; in [16], -0.151; in assay [17] it was 0.193 (inactive); in assay [18], 0.0158; in [19], 0.111. For the same compound, the z-score in assay [20] is -0.659 (inactive). Besides, the composite z-score in assay [2] stood at 0.113.

Consider `CN1C(=O)C2C=CC(C(O)c3c(F)cccc3Cl)N(Nc3ccccc3)C2C1=O` (stereo not given), for which the z-score is -1.32 (inactive) in assay [1]; 0.32 (inactive) in assay [3]; 0.733 (inactive) in assay [4]; -0.108 (inactive) in [5]; 1.12 (inactive) in assay [6]; -0.809 in assay [7]. Also, the z-score in [8] was -2.08 (inactive); in [9], -4.96 (inactive); in assay [10] it was -2.51; in assay [11] it was -0.635; in assay [12], -0.924; in assay [13], -1.18. For the same compound, the z-score in [14] is 0.161; in [15] it was -1.42; in assay [16], -1.4; in assay [17], -0.144 (inactive); in [18] it was -0.725; in assay [19], 0.302. In addition, the z-score in assay [20] is -0.31 (inactive). This compound came in with a composite z-score in assay [2] of 0.277.

Values taken from PubChem BioAssay.
